Experimental data published in PubChem BioAssay (EPA / NIEHS).
Records with an inconclusive call do not appear. The source made the active and inactive calls. How the source made its calls, unless noted: active means hit-call score of the fitted dose curve at least 0.9, where 1 is the maximum; inactive means score below 0.9.

What was measured:
[1] = TOX21_p53_BLA_p2_viability: Viability Assessment in the Tox21 HCT-116 p53 Agonism Beta-lactamase Assay, Phase 2 (AID 2283591; active means hit-call score of the fitted dose curve at least 0.9, where 1 is the maximum;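 further: compound exposure lasted 16 h at 37 °C; actives lower the ATP signal meaning cytotoxicity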)
Outline: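 Cytotoxicity readout: CellTiter-Glo ATP luminescence, 30 min at room temperature, after the beta-lactamase read. Cells were HCT116 exposed 16 h at 37C to compounds pin-transferred at 217-fold dilution from DMSO stocks.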

[2] = target: Cellular tumor antigen p53 (Homo sapiens) (UniProt P04637); test: TOX21_p53_BLA_p2_ratio: Tox21 HCT-116 p53 Agonism Beta-lactamase Assay, Ratio, Phase 2 (AID 2283592; active means hit-call score of the fitted dose curve at least 0.9, where 1 is the maximum)
Cellular tumor antigen p53 (Homo sapiens), sequence (P04637 whole entry, looked up): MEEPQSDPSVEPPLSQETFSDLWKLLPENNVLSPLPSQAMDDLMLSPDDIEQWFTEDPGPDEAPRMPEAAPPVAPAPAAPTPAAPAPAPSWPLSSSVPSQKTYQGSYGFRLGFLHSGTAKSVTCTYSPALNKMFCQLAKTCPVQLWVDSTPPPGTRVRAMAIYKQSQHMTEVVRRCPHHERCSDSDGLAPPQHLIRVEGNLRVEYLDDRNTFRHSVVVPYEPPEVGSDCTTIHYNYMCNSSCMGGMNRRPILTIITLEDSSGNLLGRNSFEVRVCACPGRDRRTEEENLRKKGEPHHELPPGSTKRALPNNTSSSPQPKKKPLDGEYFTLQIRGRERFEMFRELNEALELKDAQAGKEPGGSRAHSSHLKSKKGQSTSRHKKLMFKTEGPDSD
Outline: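 Ratio endpoint: beta-lactamase cleavage of CCF4-AM, blue (460 nm) over green (530 nm). HCT116 reporter line; 16 h treatment, 37C; substrate 2 h RT.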

[3] = TOX21_p53_BLA_p3_viability: Viability Assessment in the Tox21 HCT-116 p53 Agonism Beta-lactamase Assay, Phase 3 (AID 2283593; active means hit-call score of the fitted dose curve at least 0.9, where 1 is the maximum;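 further: cells exposed to compound for 16 h before reading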)
Outline: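 Cellular ATP was quantified by CellTiter-Glo luminescence, read after 30 min at room temperature. Beforehand, HCT116 cells (4000/well) received compound 5 h post-seeding, 217-fold diluted from DMSO, then incubated 16 h at 37C.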

[4] = target: Cellular tumor antigen p53 (Homo sapiens) (UniProt P04637); test: TOX21_p53_BLA_p3_ratio: Tox21 HCT-116 p53 Agonism Beta-lactamase Assay, Ratio, Phase 3 (AID 2283596; active means hit-call score of the fitted dose curve at least 0.9, where 1 is the maximum)
Outline: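 Cells were seeded at 4000/well, rested 5 h at 37C, then dosed with DMSO compound solutions (217-fold dilution) for 16 h. CCF4-AM substrate was loaded for 2 h at room temperature, and the 460/530 nm emission ratio was fitted for gain of signal versus DMSO.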

[5] = TOX21_p53_BLA_p4_viability: Viability Assessment in the Tox21 HCT-116 p53 Agonism Beta-lactamase Assay, Phase 4 (AID 2283597; active means hit-call score of the fitted dose curve at least 0.9, where 1 is the maximum;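 further: hits lower the luminescence signal meaning cytotoxicity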)
Outline: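 Cytotoxicity was inferred from loss of CellTiter-Glo luminescence. HCT116 cells had been dosed with compounds after 5 h plating, incubated 16 h at 37C and 5% CO2, and exposed to the CCF4-AM substrate for 2 h.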

[6] = target: Cellular tumor antigen p53 (Homo sapiens) (UniProt P04637); test: TOX21_p53_BLA_p5_ratio: Tox21 HCT-116 p53 Agonism Beta-lactamase Assay, Ratio, Phase 5 (AID 2283599; active means hit-call score of the fitted dose curve at least 0.9, where 1 is the maximum)
Outline: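 Beta-lactamase reporter ratio (blue 460 nm over green 530 nm, 405 nm excitation) after 2 h CCF4-AM loading, in HCT-116 cells exposed 16 h at 37 C to compounds pinned at 217-fold dilution. Increases relative to DMSO baseline scored.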

[7] = TOX21_p53_BLA_p5_viability: Viability Assessment in the Tox21 HCT-116 p53 Agonism Beta-lactamase Assay, Phase 5 (AID 2283600; active means hit-call score of the fitted dose curve at least 0.9, where 1 is the maximum)
Outline: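 Luciferase-coupled ATP quantitation of cells treated for 16 h (37C, 5% CO2) with test chemicals delivered in DMSO via a 217-fold dilution; 4000 cells/well; reagent incubated 30 min at room temperature before luminescence reading.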

[8] = target: Cellular tumor antigen p53 (Homo sapiens) (UniProt P04637); test: TOX21_p53_BLA_p4_ratio: Tox21 HCT-116 p53 Agonism Beta-lactamase Assay, Ratio, Phase 4 (AID 2283601; active means hit-call score of the fitted dose curve at least 0.9, where 1 is the maximum)
Outline: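 Signal is the blue/green (460nm/530nm) ratio of cleaved versus uncleaved CCF4-AM substrate, read after 2 h substrate loading. Cells were HCT116 carrying the p53-responsive beta-lactamase reporter, dosed 16 h at 37C, 5% CO2; CellTiter-Glo measured in parallel.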

[9] = CCTE_Shafer_MEA_dev_firing_rate_mean: CCTE's Neural Network Formation Assay for Mean Firing Rate, Shafer Lab (AID 2284031);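 further: curve fitted for loss of firing so AC50 reflects decreased mean firing rate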
Outline: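 Extracellular spike frequency, AUC over DIV 5–12 recordings, in rat cortical neuron MEA cultures dosed from plating; loss direction vs DMSO.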

[10] = CCTE_Shafer_MEA_dev_per_burst_spike_percent: CCTE's Neural Network Formation Assay for Percent of Spikes in a Burst, Shafer Lab (AID 2284032);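 further: fitted as a decrease in burst spike percentage below DMSO baseline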
Outline: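 Value is trapezoidal AUC over recordings on days 5, 7, 9 and 12 of the well-mean fraction of spikes falling in single-electrode bursts; rat cortical cultures exposed continuously from plating, treatment renewed DIV 5 and 9, fitted downward against DMSO.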

[11] = CCTE_Shafer_MEA_dev_active_electrodes_number: CCTE's Neural Network Formation Assay for Number of Active Electrodes, Shafer Lab (AID 2284040; active means hit-call score of the fitted dose curve at least 0.9, where 1 is the maximum;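 further: potency for loss of active electrodes versus DMSO so lower counts are hits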)
Outline: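 Developing rat cortical networks on MEAs, exposed DIV 0–12. Value is the AUC of active-electrode counts (≥5 spikes/min) from days 5, 7, 9, 12, relative to DMSO.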

[12] = CCTE_Shafer_MEA_dev_bursting_electrodes_number: CCTE's Neural Network Formation Assay for Number of Bursting Electrodes, Shafer Lab (AID 2284043; active means hit-call score of the fitted dose curve at least 0.9, where 1 is the maximum;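 further: potency is for loss of bursting electrodes relative to DMSO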)
Outline: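 Number of electrodes reaching ≥1 burst every 2 min was recorded at DIV 5, 7, 9 and 12 and collapsed as trapezoidal area under the curve. Cultures were rat cortical neurons on MEA plates, dosed continuously from plating with medium and treatment refreshed on DIV 5 and 9.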

[13] = CCTE_Shafer_MEA_dev_per_burst_interspike_interval: CCTE's Neural Network Formation Assay for Burst Interspike Interval, Shafer Lab (AID 2284044);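 further: potency for a decrease of within-burst interspike interval below DMSO level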
Outline: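 Rat cortical primary cultures, 16 electrodes/well; compound from plating, renewed with full media change DIV 5 and 9. Spikes via adaptive detector; per-burst ISI well-mean over active bursting electrodes; AUC of DIV 5/7/9/12 recordings; loss-direction fit vs DMSO.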

[14] = CCTE_Shafer_MEA_dev_burst_duration_mean: CCTE's Neural Network Formation Assay for Mean Burst Duration, Shafer Lab (AID 2284045);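 further: curve fitted for loss meaning shorter burst duration than DMSO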
Outline: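 Mean single-electrode burst duration (first to last spike), averaged over bursting electrodes per well, then integrated as area-under-curve across recordings at days 5, 7, 9 and 12. Rat cortical cultures on MEAs, compound present from plating, refreshed at feeds.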

[15] = CCTE_Shafer_MEA_dev_interburst_interval_mean: CCTE's Neural Network Formation Assay for Mean Interburst Interval, Shafer Lab (AID 2284046);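 further: well-mean interburst interval of bursting electrodes as AUC over four recording days; curve fitted for decrease in interburst interval relative to DMSO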
Outline: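 Network formation assay in primary rat cortical cultures, exposed from DIV 0 to 12. Mean interburst interval per well, integrated as AUC over four recordings.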

[16] = CCTE_Shafer_MEA_dev_inter_network_spike_interval_mean: CCTE's Neural Network Formation Assay for Mean Inter-network Spike Interval, Shafer Lab (AID 2284047);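 further: potency for a decrease in mean inter-network spike interval below DMSO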
Outline: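 Compound was given at plating to primary rat cortical neurons and renewed with full medium changes on DIV 5 and 9. Extracellular activity was recorded on days 5, 7, 9, 12; AUC values were fitted for loss relative to DMSO control.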

[17] = CCTE_Shafer_MEA_dev_network_spike_number: CCTE's Neural Network Formation Assay for Number of Network Spikes, Shafer Lab (AID 2284048);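 further: synchronized bursts across electrodes counted on days 5 7 9 12 and integrated as AUC; fit as a loss of signal meaning fewer network spikes than DMSO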
Outline: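 Number of network spikes (coordinated firing across electrodes) recorded on days 5, 7, 9 and 12 and summarised as area under the curve. Rat cortical cultures on MEA, continuous compound exposure with full medium/treatment exchange at DIV 5 and 9.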

[18] = CCTE_Shafer_MEA_dev_network_spike_peak: CCTE's Neural Network Formation Assay for Mean Number of Electrodes in Network Spike, Shafer Lab (AID 2284049);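 further: fitted for loss of signal meaning fewer electrodes in network spikes than DMSO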
Outline: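 Rat cortical primary culture, 1.5 x 10^5 cells/well, 48-well MEA (16 electrodes/well). Dosing day 0 through DIV 12, full media/compound exchange DIV 5, 9. AxIS adaptive spike detection; AUC over days 5/7/9/12; loss-of-signal vs DMSO.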

[19] = CCTE_Shafer_MEA_dev_spike_duration_mean: CCTE's Neural Network Formation Assay for Mean Spike Duration, Shafer Lab (AID 2284051);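 further: mean network spike duration pooled as area under curve over DIV 5 to 12 recordings; potency for a decrease in mean network spike duration versus DMSO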
Outline: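 With DMSO as baseline, loss of mean network spike duration was scored from extracellular recordings of rat cortical neurons on MEA plates. Exposure spanned plating to DIV 12; the four recording days were collapsed into one AUC value.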

[20] = CCTE_Shafer_MEA_dev_network_spike_duration_std: CCTE's Neural Network Formation Assay for Standard Deviation of Network Spike Duration, Shafer Lab (AID 2284052);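 further: hits are decreases in network spike duration SD versus DMSO vehicle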
Outline: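 Developing networks of rat cortical neurons were exposed over twelve days in vitro on 48-well MEA plates. Trapezoidal AUC of recordings (DIV 5–12) was analysed for signal loss relative to DMSO vehicle.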

[21] = CCTE_Shafer_MEA_dev_per_network_spike_spike_number_mean: CCTE's Neural Network Formation Assay for Mean Number of Spikes in a Network Spike, Shafer Lab (AID 2284053);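 further: fitted as decrease in spikes per network spike relative to DMSO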
Outline: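 First, rat cortical cells (1.5 x 10^5/well) were seeded onto MEA wells; second, dosing began at plating and was refreshed on DIV 5 and 9; finally, network-spike spike counts across DIV 5–12 were summarized as AUC.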

Measured: AC50

CCC[CH2][Sn]([CH2]CCC)([CH2]CCC)[O][Sn]([CH2]CCC)([CH2]CCC)[CH2]CCC
inactive: [2]
active: [1] 0.708 µM | [3] 0.236 µM | [4] 0.348 µM | [5] 0.668 µM | [6] 2.03 µM | [7] 1.37 µM | [8] 2.22 µM | [9] 0.0245 µM | [10] 0.0342 µM | [11] 0.0429 µM | [12] 0.0378 µM | [13] 0.0768 µM | [14] 0.034 µM | [15] 0.0762 µM | [16] 0.0315 µM | [17] 0.0564 µM | [18] 0.0457 µM | [19] 0.0308 µM | [20] 0.0312 µM | [21] 0.029 µM
